Assay results reported in PubChem BioAssay (NCI).
The panel holds about 83,000 compounds, 20% with a hit somewhere; the sample as a whole holds those more often.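 Growth was measured after 48 h exposure to one concentration of compound in 96-well plates. Values under 10 count as active.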 Values without a mark were called inactive. Active and inactive are the calls of the source.

system: SK-MEL-2 melanoma; experiment: NCI-60 one-dose screen, 48 h (100 = growth as untreated, 0 = no growth, -100 = all killed); conditions: 10 µM unless noted
Experimental: Growth inhibition of the SK-MEL-2 human tumor cell line is measured as a screen for anti-cancer activity. Cells are grown in 96 well plates and exposed to the test compound for 48 hours. Compounds are tested at a single concentration, which is 10^-5 M for most compounds. The reported endpoint is percent growth (GI% or GIPRCNT), where numbers from 0 - 100% represent growth inhibition, and numbers from -100% - 0 represent cell death. For example, a value of 40 represents 60% growth inhibition. A value of 0 means no net growth occurred over the course of the experiment. A value of -40 indicates 40% of cells at the beginning of the experiment died by the end of the experiment. A value of -100 means all cells are dead at the end of the experiment.
NCI-60 Human Tumor Cell Lines Screen was performed using the standard one-dose NCI protocol, which is described in more detail at https://dtp.cancer.gov/discovery_development/nci-60/default.htm.
Compounds with GIPRCNT values below 10 were considered active. Activity score was based on GIPRCNT using the following formula: […]
Score is 0 for GIPRCNT values of 100 or above, 50 for GIPRCNT values of 0, and 100 for GIPRCNT values of -100.

Row | SMILES | growth
1 | N#Cc1nn(-c2cc(=O)[nH]c3ccc(Cl)cc23)c(N)c1C#N | 116%
2 | O=C1Nc2ccccc2[C@]12CC(c1ccccc1)=NN2 | 44.9%
3 | COc1ccc(-c2cc(-c3ccc(Cl)cc3)c(C#N)c(=O)n2CCCCC(=O)Nc2ccccc2N)cc1 | 79.7%
4 | COc1ccc(/C=C2\C(=O)N=C3N2NC(c2cc(Br)ccc2O)C=C(C)N3c2ccccc2)cc1 (stereo not given) | 104%
5 | O=C1NC(=O)c2c1c1c3ccccc3ccc1c1[nH]c3ccc(Br)cc3c21 | 35.4%
6 | COc1ccc(NC(=O)c2sc3nc(C)c(C(=O)/C=C/c4cccc(OC)c4)cc3c2N)cc1 | 42.9%
7 | Nc1nc2c([nH]1)c1[nH]c3ccccc3c1c1[nH]c3ccccc3c21 | -23.5% (active)
8 | CC(=O)[C@@H]1CCC=C2CC[C@]3(C)[C@@H](CC[C@@H]4[C@@]5(C)CCCNC(C)(C)[C@@H]5CC[C@]43C)[C@H]21 | -52.3% (active)
9 | Cc1cc(=O)[nH]c2c(C#N)cnn12 | 102%
10 | S=C(Nc1ccc(-c2nc(N3CCOCC3)c3cccn3n2)cc1)Nc1cccnc1 | 43.5%
11 | Cc1nc(-c2ccccc2)cc2c(O)c(C(=O)NN)[nH]c(=O)c12 | 93.3%
12 | N#C/C(=C\c1ccc2ccccc2c1)c1cc2ccccc2[nH]1 | 43.5%
13 | O=C(OCc1ccc2cccc(O)c2n1)N1CCN(C(=O)c2cc3cc(F)ccc3[nH]2)CC1 | -59.7% (active)
14 | CCCCCOc1ccc(C(=O)/C(Br)=C/C(=O)O)cc1 | 95.2%
15 | Cc1cc(N)c2cc(NC(=O)/C=C\c3ccccc3Cl)ccc2n1 | -72.5% (active)
16 | CC1(c2ccccc2O)NN=C(/N=C/c2cccc([N+](=O)[O-])c2)N1C(Cc1c[nH]c2ccccc12)C(=O)O (stereo not given) | 87.8%
17 | CCNc1nc(-c2ccc(Cl)c(OC)c2)c(-c2ccnc(NCCCNS(=O)(=O)c3ccc(Cl)cc3)n2)s1 | -27.1% (active)
18 | C=C(C)[C@@H]1CC[C@]2(C(=O)OC)CC[C@]3(C)[C@H](CC[C@@H]4[C@@]5(C)C/C(=C/NC(N)=S)C(=O)C(C)(C)[C@@H]5CC[C@]43C)[C@@H]12 | 103%
19 | O=S(=O)(NCCNc1nccc(-c2c(-c3cccc(F)c3)nc3occn23)n1)c1ccc(Br)cc1 | 103%
20 | CN[C@]12CC3(C=CC(=O)C=C3)O[C@@]1(Cc1ccc(OC)cc1)N(C)C(=O)N2 | 70.7%

Row | SMILES | growth
21 | CC(C)(C)n1cc(-c2ccnc(NCCCNS(=O)(=O)c3ccc(F)cc3)c2)c(-c2cccc(F)c2)n1 | 88.4%
22 | CN1C(=O)/C(=C/c2ccc(C(=O)Nc3ncc(Cc4ccc(Cl)cc4)s3)cc2)SC1=S | 75.6%
23 | N=C(N)c1ccc(-c2ccc(-c3ccc(Cl)cc3)s2)nc1 | 103%
24 | O=c1oc2ccc([N+](=O)[O-])cc2cc1Br | 106%
25 | OCCOCCN(Cc1ccccn1)Cc1cc(I)cc(I)c1O | 87.1%
26 | O=C1NCCC12CCN(c1c(Cl)cncc1-c1ccc(O)cc1)CC2 | 105%
27 | Clc1ccc(Nc2nnc(COc3ccccc3)c3ccccc23)cc1 | -26.5% (active)
28 | O=C(CSc1nc2ccc([N+](=O)[O-])cc2[nH]1)Nc1cccc(C(F)(F)F)c1 | -5.5% (active)
29 | COc1cc(-c2nc(SCC(C)C)nc(Nc3cccc4ccccc34)c2C#N)cc(OC)c1OC | 107%
30 | O=C(N/N=C/c1ccc(F)cc1)c1ccc(C(F)(F)F)nc1Nc1cccc(C(F)(F)F)c1 | -29.1% (active)
31 | COc1cc(NC(C)CCCNC(C)C)c2ncccc2c1OC (stereo not given) | 90.8%
32 | O=Cc1ccc([N+](=O)[O-])s1 | 107%
33 | COc1ccc(-c2nnc(-c3ccc4c(c3)nc(-c3ccncc3)n4C3CCCCC3)o2)cc1 | 77.3%
34 | Cn1c(=O)c2[nH]c(N/N=C/c3ccccc3Br)nc2n(C)c1=O | 120%
35 | O=C1C(Cl)=C(Nc2ccc(O)cc2)C(=O)N1Cc1ccc(Cl)cc1 | 66.2%
36 | CCCCC(=O)Nc1ncc(Cc2ccc(Cl)cc2)s1 | 90.4%
37 | COc1cc(CNC(=O)CCCC/C=C/C(C)C)ccc1OCc1nnc(Nc2ccc([N+](=O)[O-])cc2)o1 | 78.9%
38 | CCOC(=O)C(=Cc1cccc(Cl)c1)C(=O)OCC | 25.3%
39 | CCCc1cc(NC)nc(S(=O)(=O)CC)n1 | 115%
40 | CCOC(=O)c1cnc2ccccc2c1Cl | 109%
